Experimental data: PubChem BioAssay
Activity calls are given as the source filed them.

Key:
[1] = molecular target: Albumin (Bos taurus) (UniProt P02769); assay: bovine serum albumin binders on microarray, profiling panel, artefact control for SMM control protein annotation, biochemical, small-molecule microarray, Alexa647 label, 635/667 nm fluorescence (AID 1118); conditions: BSA-A647 binding, fluorescence 635 nm, higher = more signal;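 also: score merges 667 nm emission intensity and signal-to-noise per printed compound spot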
[2] = small-molecule microarray binders of probe aXIP, primary screen, biochemical, NeuroSMM set, 635/667 nm fluorescence (AID 1119); conditions: higher = more signal, called active from +8 up or from −8 down;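 also: probe is the protein aXip251-270 applied at 1 µg/mL to compound-printed slides; binding of probe to printed compounds measured as 667 nm fluorescence plus signal to noise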
[3] = small-molecule binders of probe aNOTCH3, primary screen, biochemical, small-molecule microarray, 635/667 nm fluorescence (AID 1120); conditions: higher = more signal;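 also: probe is a biotin-tagged antibody raised against NOTCH3 rather than NOTCH3 protein; score merges spot fluorescence near 667 nm with spot signal to noise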
[4] = small-molecule binders of probe aNOTCH2, primary screen, biochemical, small-molecule microarray, 635/667 nm fluorescence (AID 1121); conditions: higher = more signal;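 also: score merges feature fluorescence read at 667 nm with its signal to noise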
[5] = molecular target: Carbonic anhydrase 2 (Homo sapiens) (UniProt P00918); assay: CAII small-molecule binders, profiling panel, biochemical, small-molecule microarray, Alexa647-labelled CAII (AID 1122); conditions: CAII-A647 binding fluorescence, higher = more signal
[6] = COS7 lysate on small-molecule microarray, probe aHis, 635 nm (AID 1123); conditions: COS7 cell lysate, fluorescence, higher = more signal;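 also: z-score combines 667nm fluorescence intensity with signal-to-noise per printed compound spot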
[7] = compound binding in COS7 lysate, probe aLAP1, primary screen, cell lysate, small-molecule microarray (AID 1124); conditions: probe aLAP1, fluorescence, higher = more signal;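 also: lysate comes from COS7 cells expressing LAP1 and is applied at 0.3 µg/mL; score merges spot fluorescence near 667 nm with signal-to-noise over triplicate slides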
[8] = tested on: Sam68 (KHDRBS1); assay: Sam68 small-molecule binders, primary screen, biochemical, small-molecule microarray, 635 nm fluorescence (AID 1125); conditions: small-molecule microarray binding, higher = more signal;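 also: score merges 667 nm channel intensity with signal to noise over triplicate slides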
[9] = tested on: Chordin-like protein 2 (CHRDL2); assay: CHRDL2 small-molecule binders, primary screen, biochemical, small-molecule microarray, 635 nm fluorescence (AID 1126); conditions: small-molecule microarray binding, fluorescence 635 nm; higher = more signal;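 also: printed compound slides probed with Chrdl2 protein at 4 µg/mL for 1 h at 4 C; score merges 667 nm emission intensity with signal to noise over three replicate slides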
[10] = molecular target: Concanavalin-A (Canavalia ensiformis) (UniProt P02866); assay: ConA small-molecule binders, primary screen, artefact control for SMM control protein annotation, biochemical, small-molecule microarray, Alexa647 label, 635 nm (AID 1127); conditions: ConA-A647 binding fluorescence, higher = more signal;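 also: z combines 667 nm emission intensity with signal-to-noise across three replicate slides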
[11] = anti-His antibody binders, primary screen, artefact control for SMM control protein annotation, biochemical, small-molecule microarray, 635 nm fluorescence (AID 1128); conditions: anti-His Alexa647 antibody binding, higher = more signal;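 also: score merges feature fluorescence with signal-to-noise for each printed compound spot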
[12] = tested on: Human papillomavirus type 1a E7 protein (residues 1-88); assay: HPV1a E7 small-molecule binders, primary screen, biochemical, small-molecule microarray, residues 1-88, 635 nm (AID 1129); conditions: small-molecule microarray binding, fluorescence 635 nm; higher = more signal
[13] = molecular target: Focal adhesion kinase 1 (Homo sapiens) (UniProt Q05397); assay: small-molecule microarray binders of FAK, primary screen, biochemical, 635/667 nm fluorescence, BSA, DTT (AID 1130); conditions: PTK2 binding, 635 nm fluorescence, higher = more signal;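 also: composite of spot emission at 667 nm and signal to noise over triplicate slides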
[14] = tested on: Fibrinogen (Alexa647-labelled); assay: fibrinogen binders on compound microarrays, profiling panel, artefact control for SMM control-protein annotation, biochemical, small-molecule microarray, 635/667 nm fluorescence (AID 1131); conditions: fibrinogen-A647 binding fluorescence, higher = more signal;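 also: z-score merges 667 nm fluorescence with per-spot signal-to-noise over triplicate slides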
[15] = molecular target: Follistatin (Homo sapiens) (UniProt P19883); assay: follistatin binders on small-molecule microarrays, primary screen, biochemical, small-molecule microarray, 635/667 nm fluorescence (AID 1132); conditions: FST binding, 635 nm fluorescence, higher = more signal
[16] = molecular target: Fibroblast growth factor 2 (Homo sapiens) (UniProt P09038); assay: FGF2 binders on small-molecule microarrays, primary screen, biochemical, small-molecule microarray, 635/667 nm fluorescence (AID 1133); conditions: small-molecule microarray binding, FGF2, fluorescence 635/667; higher = more signal
[17] = mitochondrial membrane potential change in A549 cells, profiling panel, cell-based, JC-1 fluorescence, basal, 24 h, 100 nL (AID 1138); conditions: higher = more signal;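 also: A549 lung adenocarcinoma cells under basal conditions with no added stimulus; test concentration not given here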
[18] = tested on: Lefty1; assay: Lefty1 binders on small-molecule microarrays, primary screen, biochemical, small-molecule microarray, 635/667 nm fluorescence (AID 1139); conditions: small-molecule microarray binding, fluorescence 635/667; higher = more signal
[19] = tested on: wheat germ agglutinin (Triticum aestivum), Alexa647-labelled; assay: wheat germ agglutinin binders on compound microarrays, profiling panel, artefact control for SMM control-protein annotation, biochemical, small-molecule microarray, 635/667 nm fluorescence (AID 1140); conditions: WGA-A647 binding, 635 nm fluorescence, higher = more signal;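 also: score merges 667 nm feature emission with signal to noise over triplicate slides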
[20] = molecular target: Luciferin 4-monooxygenase (Photinus pyralis) (UniProt P08659); assay: firefly luciferase enzyme inhibitors, primary screen, biochemical, luminescence, purified enzyme, 2006 set (AID 1141); conditions: SteadyGlo luminescence, 30 min, higher = more signal, called active from +8 up or from −8 down;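 also: cell-free assay with purified firefly luciferase at 100 ng per well in PBS; test concentration not given here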
Sequence of Luciferin 4-monooxygenase (Photinus pyralis) (P08659 whole entry, looked up): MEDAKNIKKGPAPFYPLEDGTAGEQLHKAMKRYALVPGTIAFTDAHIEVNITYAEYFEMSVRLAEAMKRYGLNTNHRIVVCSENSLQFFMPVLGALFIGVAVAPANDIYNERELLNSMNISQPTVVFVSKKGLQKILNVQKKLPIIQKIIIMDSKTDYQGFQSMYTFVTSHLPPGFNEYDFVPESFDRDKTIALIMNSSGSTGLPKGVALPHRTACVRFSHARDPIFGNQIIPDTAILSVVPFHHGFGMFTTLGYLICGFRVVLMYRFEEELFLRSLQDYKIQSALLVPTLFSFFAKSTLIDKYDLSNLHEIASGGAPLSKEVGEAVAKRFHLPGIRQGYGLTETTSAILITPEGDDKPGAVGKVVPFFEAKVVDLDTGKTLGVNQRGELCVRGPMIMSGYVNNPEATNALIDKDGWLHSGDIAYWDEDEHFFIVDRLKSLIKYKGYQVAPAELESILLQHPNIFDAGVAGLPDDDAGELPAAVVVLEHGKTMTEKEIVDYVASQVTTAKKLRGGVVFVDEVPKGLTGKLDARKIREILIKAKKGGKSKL

Sequence of Albumin (Bos taurus) (P02769 whole entry, looked up): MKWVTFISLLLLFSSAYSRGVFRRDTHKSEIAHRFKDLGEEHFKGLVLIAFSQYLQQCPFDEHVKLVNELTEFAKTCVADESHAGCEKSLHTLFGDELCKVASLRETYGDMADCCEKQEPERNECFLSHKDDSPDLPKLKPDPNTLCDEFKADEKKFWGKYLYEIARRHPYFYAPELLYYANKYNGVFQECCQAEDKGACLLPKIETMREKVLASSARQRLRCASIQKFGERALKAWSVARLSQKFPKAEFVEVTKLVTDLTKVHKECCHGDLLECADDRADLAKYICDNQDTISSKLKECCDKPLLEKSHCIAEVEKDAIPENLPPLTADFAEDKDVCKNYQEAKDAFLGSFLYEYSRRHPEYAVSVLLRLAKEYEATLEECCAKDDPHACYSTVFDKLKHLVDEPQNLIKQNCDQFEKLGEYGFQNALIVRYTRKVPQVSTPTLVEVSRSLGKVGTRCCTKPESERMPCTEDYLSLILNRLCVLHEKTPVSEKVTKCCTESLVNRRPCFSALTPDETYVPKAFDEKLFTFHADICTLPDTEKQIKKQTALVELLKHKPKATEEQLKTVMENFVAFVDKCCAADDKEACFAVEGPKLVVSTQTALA
Sequence of Focal adhesion kinase 1 (Homo sapiens) (Q05397 whole entry, looked up): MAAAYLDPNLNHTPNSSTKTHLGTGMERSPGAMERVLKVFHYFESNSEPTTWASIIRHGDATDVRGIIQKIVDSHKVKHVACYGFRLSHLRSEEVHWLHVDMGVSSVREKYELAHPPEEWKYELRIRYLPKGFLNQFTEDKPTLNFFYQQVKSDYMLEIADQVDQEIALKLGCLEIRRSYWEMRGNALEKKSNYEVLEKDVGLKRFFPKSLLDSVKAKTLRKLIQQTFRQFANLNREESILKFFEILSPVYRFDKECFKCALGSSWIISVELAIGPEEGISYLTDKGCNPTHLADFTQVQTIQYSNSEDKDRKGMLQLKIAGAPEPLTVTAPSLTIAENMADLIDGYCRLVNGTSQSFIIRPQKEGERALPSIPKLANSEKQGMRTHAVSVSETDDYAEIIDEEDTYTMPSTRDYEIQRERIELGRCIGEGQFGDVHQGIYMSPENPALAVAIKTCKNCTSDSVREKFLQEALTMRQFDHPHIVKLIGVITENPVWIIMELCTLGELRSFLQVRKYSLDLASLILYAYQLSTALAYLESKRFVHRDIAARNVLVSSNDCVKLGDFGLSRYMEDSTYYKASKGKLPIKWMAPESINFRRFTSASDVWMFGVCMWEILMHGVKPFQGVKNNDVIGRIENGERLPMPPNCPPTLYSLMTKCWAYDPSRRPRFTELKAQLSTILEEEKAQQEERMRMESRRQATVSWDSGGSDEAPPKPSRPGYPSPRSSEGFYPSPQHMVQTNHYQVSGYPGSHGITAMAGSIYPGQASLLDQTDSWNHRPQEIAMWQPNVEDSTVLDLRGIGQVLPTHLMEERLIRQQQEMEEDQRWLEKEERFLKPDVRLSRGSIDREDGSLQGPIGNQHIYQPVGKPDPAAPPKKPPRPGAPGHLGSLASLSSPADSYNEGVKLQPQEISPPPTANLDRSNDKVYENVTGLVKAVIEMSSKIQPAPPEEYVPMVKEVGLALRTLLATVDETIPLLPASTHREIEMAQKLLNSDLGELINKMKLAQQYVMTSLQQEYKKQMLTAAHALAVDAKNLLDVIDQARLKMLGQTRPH
Sequence of Follistatin (Homo sapiens) (P19883 whole entry, looked up): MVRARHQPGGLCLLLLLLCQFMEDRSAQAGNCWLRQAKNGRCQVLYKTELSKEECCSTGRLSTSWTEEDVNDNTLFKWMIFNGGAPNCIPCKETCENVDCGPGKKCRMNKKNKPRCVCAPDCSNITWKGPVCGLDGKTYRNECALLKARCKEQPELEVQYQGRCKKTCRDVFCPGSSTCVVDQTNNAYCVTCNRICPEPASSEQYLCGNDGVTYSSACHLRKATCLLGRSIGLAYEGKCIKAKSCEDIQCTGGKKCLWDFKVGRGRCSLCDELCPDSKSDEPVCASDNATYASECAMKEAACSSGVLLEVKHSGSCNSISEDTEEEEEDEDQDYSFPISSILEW
Sequence of Fibroblast growth factor 2 (Homo sapiens) (P09038 whole entry, looked up): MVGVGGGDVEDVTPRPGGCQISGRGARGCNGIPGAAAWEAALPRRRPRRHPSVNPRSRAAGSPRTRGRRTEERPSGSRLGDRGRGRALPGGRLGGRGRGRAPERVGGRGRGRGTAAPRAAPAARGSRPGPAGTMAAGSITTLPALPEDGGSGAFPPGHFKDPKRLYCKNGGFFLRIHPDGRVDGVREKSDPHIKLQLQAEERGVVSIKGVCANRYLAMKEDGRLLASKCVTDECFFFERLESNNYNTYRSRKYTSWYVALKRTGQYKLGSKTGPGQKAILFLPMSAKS
Sequence of Concanavalin-A (Canavalia ensiformis) (P02866 whole entry, looked up): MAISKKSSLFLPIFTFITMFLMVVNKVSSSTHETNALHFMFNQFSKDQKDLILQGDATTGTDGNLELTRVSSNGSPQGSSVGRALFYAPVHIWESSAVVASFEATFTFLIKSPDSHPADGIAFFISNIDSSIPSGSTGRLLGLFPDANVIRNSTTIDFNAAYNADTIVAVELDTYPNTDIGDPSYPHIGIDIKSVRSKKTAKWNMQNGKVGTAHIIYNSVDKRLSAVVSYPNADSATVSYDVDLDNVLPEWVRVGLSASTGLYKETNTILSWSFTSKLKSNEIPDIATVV

| SMILES | composite z-score [1] | composite Z-score [2] | composite z-score [3] | composite z-score [4] | composite z-score [5] | composite z-score [6] | composite z-score [7] | composite z-score [8] | composite z-score [9] | composite z-score [10] | composite z-score [11] | composite z-score [12] | composite z-score [13] | composite z-score [14] | composite z-score [15] | composite z-score [16] | z-score [17] | composite z-score [18] | composite z-score [19] | z-score [20] |
| --- | --- | --- | --- | --- | --- | --- | --- | --- | --- | --- | --- | --- | --- | --- | --- | --- | --- | --- | --- | --- |
| C=CCNC(=O)[C@H]1[C@@H]2C(=O)O[C@@H](c3ccccc3)[C@@H](c3ccccc3)N2[C@@H](c2ccccc2OCCO)[C@]12C(=O)Nc1ccc(C#CCCO)cc12 | -0.066 | 0.313 (inactive) | -0.214 | -0.137 | 0.423 | 1.06 | 0.0894 | -0.0891 | -0.0022 | 0.801 | 1.12 | -0.231 | 0.191 | -0.205 | 0.0804 | 2.05 | 0.582 | -0.376 | -0.0387 | -0.412 (inactive) |
| CC(C)C(=C=CC[C@@H](O)c1ccc(OCCO)cc1)C[C@@H](O)COCc1ccccc1 | 0.531 | -0.114 (inactive) | 0.0744 | -0.105 | 0.624 | 0.924 | 0.664 | 1.19 | 0.325 | -0.625 | -0.547 | 0.948 | 0.0144 | 0.602 | 1.36 | 1.46 | 0.922 | 1.58 | 0.225 | -1.3 (inactive) |
| CN1C(=O)C2C=CC(C(O)C3CC=CCC3)N(N(c3ccccc3)c3ccccc3)C2C1=O (stereo not given) | -0.197 | 0.0007 (inactive) | 0.0715 | 0.19 | -0.287 | -0.202 | 0.52 | -1.25 | 0.774 | -0.372 | 0.118 | -1.42 | 0.102 | 0.0963 | 0.988 | -0.179 | 0.43 | 0.449 | 0.259 | 0.529 (inactive) |
| COc1ccc(C#Cc2ccc3c(c2)[C@]2(C(=O)N3)[C@H](c3ccccc3OCCO)N3[C@H](c4ccccc4)[C@H](c4ccccc4)OC(=O)[C@H]3[C@@H]2C(=O)Nc2nc3ccccc3s2)cc1 | 0.187 | 0.317 (inactive) | 1.12 | 0.0559 | 0.327 | 0.646 | 0.0878 | 1.31 | 0.886 | 0.931 | 1.5 | 1.16 | 0.717 | 0.767 | 1.25 | 1.19 | -2.28 | 1.33 | 0.828 | -1.36 (inactive) |
| CC(C)C(O)C1C=CC2C(=O)N(c3ccccc3)C(=O)C2N1Nc1ccc([N+](=O)[O-])cc1 (stereo not given) | 0.963 | 2.65 (inactive) | 1.2 | 0.185 | 0.719 | 1.84 | 0.894 | 1.13 | -0.565 | 0.726 | 0.663 | 1.17 | 0.774 | 0.954 | -0.197 | -0.378 | -0.0625 | -0.0809 | 1.01 | 1.18 (inactive) |
| CC(C)N1C(=O)[C@@]2(Cc3ccccc31)c1ccccc1C(=O)N(Cc1ccccc1Cl)[C@H]2c1ccc(CO)cc1 | -0.594 | 0.203 (inactive) | -0.321 | -0.152 | -0.154 | -0.472 | -0.289 | -0.162 | -0.465 | 0.0302 | -0.145 | -1.3 | -0.236 | -2.02 | -1.17 | -0.468 | -0.176 | -0.391 | -0.0789 | 0.847 (inactive) |
| COC(=O)[C@@]1(CCS(=O)(=O)c2ccccc2)N=C(c2ccc(OCCCO)cc2)O[C@H]1c1ccccc1CN=[N+]=[N-] | -0.307 | 0.559 (inactive) | 0.0807 | 0.0657 | 0.691 | 2.4 | 0.372 | 1.34 | -0.149 | 1.08 | 2.29 | 1.19 | 1.46 | 0.755 | 1.31 | 0.55 | -0.229 | 0.279 | 1.01 | -0.282 (inactive) |
| Cc1ccc(S[C@]2(C(=O)O)CC(=O)N(C(C)C)[C@@H]2c2ccc(CO)cc2I)cc1 | 0.162 | 0.556 (inactive) | 0.208 | 0.164 | 0.566 | 1.99 | 0.73 | 0.784 | -0.17 | 1.03 | 3.36 | 0.476 | 0.929 | 0.432 | 1.12 | 0.253 | 1.33 | -0.176 | 0.939 | -2.26 (inactive) |
| COC(=O)[C@]1(CCC(=O)OC(C)(C)C)N=C(c2ccc(OCCCO)cc2)O[C@@H]1c1ccccc1CN=[N+]=[N-] | -0.325 | -1.26 (inactive) | -0.0284 | 0.0059 | 0.675 | 1.72 | -0.46 | 0.866 | -1.04 | 0.779 | 0.0121 | 1.06 | 0.348 | 0.666 | 1.13 | 0.283 | -0.208 | -0.477 | 0.095 | -0.76 (inactive) |
| COc1ccc([Si](C)(C)[C@H]2[C@H](CCO)O[C@@]3(C(=O)N(Cc4ccc(N(C=O)c5ccccc5)cc4)c4ccccc43)[C@@H]2C)cc1 | 0.598 | -0.12 (inactive) | -0.127 | -0.164 | -0.0062 | 0.407 | -0.33 | -0.852 | -0.957 | 0.538 | 0.841 | 0.179 | 0.114 | -0.568 | 0.191 | -0.408 | 0.357 | 0.151 | 0.655 | 0.221 (inactive) |
| COCCOC(=O)N1C(=O)[C@@]2(c3cc(C#Cc4ccc(OC)cc4)ccc31)[C@H](c1ccc(O)cc1)N1[C@H](c3ccccc3)[C@H](c3ccccc3)OC(=O)[C@H]1[C@@H]2C(=O)N1CCc2cc(OC)c(OC)cc2C1 | 0.595 | 0.536 (inactive) | 0.327 | -0.0877 | 0.117 | 0.75 | 0.16 | 1.28 | 0.252 | 1.12 | 0.744 | 0.7 | 1.02 | 0.935 | 1.02 | 0.413 | -0.734 | 0.785 | 0.555 | 0.644 (inactive) |
